# Assay results reported in the supplement of paper PMC3545927.
# The list shows a part of the results. The true hit rate is not given.
# Target: furin, P09958
# Experiment: furin cleavage Z-score vs untreated control; higher = more cleavage, active = 3.5 or more, inactive = 1 or less, 8 variable residues between constant flanks
# Protocol: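 Multiplexed peptide-cDNA fusion cleavage assay. 8-mer variable peptides flanked by constant Cys-Ala (N-term) and Ala-Gly-Asn-Ala-Ser-Ala-Ser-Ala (C-term) and conjugated to a cDNA oligonucleotide were bead-immobilised via the N-terminus. They were treated with purified furin at a 1:10 enzyme:substrate ratio in 50 mM HEPES pH 7.5, 1 mM CaCl2, 100 mM NaCl for 7.5, 15 or 30 min. Released cDNA was counted by next-generation sequencing, and log counts versus no-furin controls were lowess-adjusted and converted to robust Z-scores.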
# Chain of furin, P09958 (P09958 whole entry): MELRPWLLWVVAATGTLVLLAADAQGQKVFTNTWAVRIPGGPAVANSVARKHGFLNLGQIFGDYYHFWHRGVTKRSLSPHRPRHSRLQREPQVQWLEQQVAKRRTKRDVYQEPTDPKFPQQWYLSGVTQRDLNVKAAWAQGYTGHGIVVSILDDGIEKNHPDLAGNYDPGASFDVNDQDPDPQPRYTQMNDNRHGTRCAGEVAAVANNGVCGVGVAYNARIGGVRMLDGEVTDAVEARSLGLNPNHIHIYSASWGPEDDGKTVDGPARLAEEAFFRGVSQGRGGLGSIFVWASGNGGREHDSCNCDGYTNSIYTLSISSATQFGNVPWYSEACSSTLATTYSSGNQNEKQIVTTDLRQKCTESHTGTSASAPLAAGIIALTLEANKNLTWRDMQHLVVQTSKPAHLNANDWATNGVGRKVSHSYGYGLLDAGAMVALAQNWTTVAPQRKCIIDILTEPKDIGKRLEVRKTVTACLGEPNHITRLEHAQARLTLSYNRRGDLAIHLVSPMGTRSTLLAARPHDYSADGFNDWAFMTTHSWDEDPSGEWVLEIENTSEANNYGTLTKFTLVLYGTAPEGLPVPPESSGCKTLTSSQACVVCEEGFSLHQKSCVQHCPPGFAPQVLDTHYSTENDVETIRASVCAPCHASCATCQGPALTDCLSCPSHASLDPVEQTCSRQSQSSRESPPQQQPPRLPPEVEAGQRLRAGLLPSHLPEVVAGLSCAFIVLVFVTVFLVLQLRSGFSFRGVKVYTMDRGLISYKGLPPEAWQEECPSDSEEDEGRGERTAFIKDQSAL
Sequence,furin cleavage Z-score (7.5 min),furin cleavage Z-score (15 min),furin cleavage Z-score (30 min)
CARHLIFCHSAGNASASA [HC855],-0.853 (inactive),0.266 (inactive),0.481 (inactive)
CARHMRMTRSAGNASASA [FS-857],13.4 (active),13.6 (active),9.7 (active)
CARMWRKTRSAGNASASA [FS-955],13.5 (active),13.7 (active),10.7 (active)
CADSGRKTRSAGNASASA [FS-760],9.82 (active),12.7 (active),9.11 (active)
CADSGRAYLPAGNASASA [FS-2629],-0.794 (inactive),-0.681 (inactive),-1.79 (inactive)
CARFWRKTRSAGNASASA [FS-1396],13 (active),13.8 (active),10.1 (active)
CARIVGPRTCAGNASASA [HC1183],0.967 (inactive),-0.921 (inactive),-0.233 (inactive)
CAYVPCHRPSAGNASASA [HC2309],1.57,-0.807 (inactive),0.069 (inactive)
CAPQAILDMIAGNASASA [HC331],-0.162 (inactive),-2.41 (inactive),-1.52 (inactive)
CAKWVPGAVYAGNASASA [HC551],-1.17 (inactive),-1.76 (inactive),-0.384 (inactive)
CAMEESSQHLAGNASASA [HC15],0.403 (inactive),2.52,1.06
CADQEVVTSTAGNASASA [HC2302],-0.902 (inactive),-1.54 (inactive),-1.12 (inactive)
CARMWRKNRSAGNASASA [FS-954],7.39 (active),10 (active),7.6 (active)
CAFQARLTRSAGNASASA [FS-158],10.8 (active),11.5 (active),9.98 (active)
CAMPECSQHLAGNASASA [HC1699],-0.692 (inactive),-0.28 (inactive),-0.904 (inactive)
CADQDLVGWPAGNASASA [HC713],-0.0765 (inactive),-0.565 (inactive),0.238 (inactive)
CARSKRAAPAAGNASASA [FS-2603],11.1 (active),9.91 (active),8.19 (active)
CAITRVESENAGNASASA [HC1281],-1.51 (inactive),-1.29 (inactive),0.308 (inactive)
CARDKRALKQAGNASASA [FS-1690],5.74 (active),8.75 (active),8.98 (active)
CAQAEAALENAGNASASA [HC532],0.288 (inactive),-0.4 (inactive),-1.4 (inactive)
CARSKKDFEAAGNASASA [FS-2458],0.38 (inactive),-0.117 (inactive),-0.363 (inactive)
CARTKRELENAGNASASA [FS-1935],14.2 (active),14.2 (active),11.6 (active)
CARSKRALKQAGNASASA [FS-2604],8.45 (active),11.8 (active),8.31 (active)
